Bioassay records from PubChem.
D2 ag-1 – human D2 receptor agonism in beta-arrestin assay | P14416 | DiscoveRx PathHunter D2 beta-arrestin, luminescence, 90 min; 100% = 57 uM dopamine signal | activation, % (test concentration not listed) | actives 0.084% (n = 360,000); in the data active means activation above about 40%; inconclusive means between about 15% and that limit
Target sequence (P14416 whole entry, looked up): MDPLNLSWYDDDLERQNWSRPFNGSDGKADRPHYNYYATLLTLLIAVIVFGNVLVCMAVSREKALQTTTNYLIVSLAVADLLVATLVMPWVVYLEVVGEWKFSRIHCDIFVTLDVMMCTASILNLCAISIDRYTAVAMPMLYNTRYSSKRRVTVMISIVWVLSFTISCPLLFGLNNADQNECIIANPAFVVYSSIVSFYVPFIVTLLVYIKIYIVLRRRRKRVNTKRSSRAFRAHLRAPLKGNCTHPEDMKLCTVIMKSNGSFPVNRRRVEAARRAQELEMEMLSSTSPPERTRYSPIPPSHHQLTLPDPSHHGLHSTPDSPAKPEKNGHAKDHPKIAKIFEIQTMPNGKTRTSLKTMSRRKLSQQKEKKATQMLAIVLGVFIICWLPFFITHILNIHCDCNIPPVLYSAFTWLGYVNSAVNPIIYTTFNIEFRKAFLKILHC
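Agonist mode: compounds alone added to overnight-plated D2 PathHunter cells for 90 min at 37 C, with 57 uM final dopamine (EC100) defining full response. Beta-arrestin recruitment detected by chemiluminescent reagent, read after 1 h at ambient temperature.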
D2 ag-2 – activates the human D2 dopamine receptor. AID 485358. HEK293 T-REx D2 cells, calcium flux agonist mode. P14416. activation, % at 2 µM. actives 0.53% (n = 340,000);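 active means activation over 3 SD above normal in the single-dose calcium agonist read, cut at about 30% in these data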; further: 0% is about no effect
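Tetracycline-induced HEK293 Trex cells with D2 receptor force-coupled to calcium signaling, plated overnight at 30 C and loaded with no-wash calcium dye. Calcium flux read kinetically for 180 s after compound addition; responses flag agonists.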
D2 PAM-1 – human D2 receptor positive allosteric modulation. potentiation, % (concentration not given with the values). actives 0.23% (n = 360,000). DiscoveRx D2 beta-arrestin cells, luminescence, 90 min; 100% = 57 uM dopamine signal. AID 624464; in the data active means potentiation above about 50%; inconclusive means mostly about 30% to 49%
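PathHunter beta-arrestin assay in DiscoveRx D2 cells. Compounds were added with an EC20 of dopamine (50 nM final) for 90 min at 37 deg C. Luminescence was read 1 h after detection reagent, with 57 uM dopamine as the EC100 control.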
D2 antagonist – D2 dopamine receptor (human) antagonism; P14416; HEK293 TREx D2 cells, calcium flux, dopamine EC80; inhibition, % at 10 µM; actives 2% (n = 340,000); AID 485344; in the data active means inhibition above about 30%; inactive means below that, where a call was filed; further: 0% is about no effect
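Read-out: kinetic calcium fluorescence (1 cycle/s) in inducible HEK293 T-REx D2 cells after an EC80 dopamine addition that followed 180 s compound preincubation. Loss of the dopamine response indicates antagonism.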
D2 PAM-2 – D2 dopamine receptor (human) potentiation. actives 0.34% (n = 340,000). P14416. HEK293 T-REx D2, calcium flux, EC20 dopamine potentiation. AID 485347. potentiation, % at 10 µM;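 active means potentiation over 3 SD above the plate norm, cut at about 30% in these data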; further: 0% is about no effect
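Calcium flux readout, no-wash dye, 1 read/s. Inducible HEK293 Trex D2 line, overnight 30 C. Compound alone 180 s (agonist flags), then EC20 dopamine, another 180 s to score potentiation.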
Starred values were filed as active, the others as inactive. Sampled rows, rich in hits. Any-hit rate of the full collection: about 2.4%.

For CC1(C(=O)NNC(=O)c2ccc([N+](=O)[O-])cc2)CC1(Br)Br (stereo not given) the results were D2 ag-1 -5, D2 ag-2 0, D2 PAM-1 -28, D2 antagonist 37* and D2 PAM-2 4.
Cc1ccc(NC(=O)C2CCCN(c3ncccn3)C2)cc1F (stereo not given) was read as D2 ag-1 -2, D2 ag-2 -1, D2 PAM-1 -4, D2 antagonist 8 and D2 PAM-2 -7.
Cc1csc2nc(CSc3nc4ccccc4o3)c(Br)n12 was read as D2 ag-1 -1, D2 ag-2 0, D2 PAM-1 9, D2 antagonist -4 and D2 PAM-2 36*.
Screening CC1CC(C)CN(CCOCCSc2ccc(Cl)cc2)C1 (stereo not given) returned D2 ag-1 1, D2 ag-2 -1, D2 PAM-1 -5, D2 antagonist 65* and D2 PAM-2 -25.
For CCOc1ccccc1-n1nnc(-c2nc(-c3ccccc3C)no2)c1C the results were D2 ag-2 1 and D2 PAM-2 -5.
`Cc1cc(NC(=O)CN2C(=O)CSc3ccc(S(=O)(=O)N(C)C)cc32)ccc1Br` gave D2 ag-2 0 and D2 PAM-2 -2.
Screening CCC(Cc1ccccc1)NC(=O)Cn1ncc2c3ccccc3n(Cc3ccccc3)c2c1=O (stereo not given) returned D2 ag-2 0 and D2 PAM-2 -1.
Screening COc1ccc(-c2cc(C(=O)Nc3cccnc3Cl)no2)cc1 returned D2 ag-1 3, D2 ag-2 1, D2 PAM-1 3, D2 antagonist 18 and D2 PAM-2 -7.
COc1ccc(C(=O)Nc2nnc(C)s2)cc1S(=O)(=O)N1CCOCC1 was read as D2 ag-1 -1, D2 ag-2 0, D2 PAM-1 -1, D2 antagonist 17 and D2 PAM-2 6.
`CCCCN(C)c1nnc(NC(=O)Nc2cccc(C(C)=O)c2)s1` gave D2 ag-2 -1 and D2 PAM-2 -3.
For Clc1ccc(-c2csc(N/N=C/c3ccc4c(c3)OCO4)n2)cc1 the results were D2 ag-1 0, D2 ag-2 0, D2 PAM-1 6, D2 antagonist 35* and D2 PAM-2 4.
Screening Cc1cccc([N+](=O)[O-])c1NC(=O)COC(=O)C1CC2CCCC(C1)C2=O (stereo not given) returned D2 ag-1 -5, D2 ag-2 0, D2 PAM-1 -64, D2 antagonist 7 and D2 PAM-2 -3.
Screening CN(C)S(=O)(=O)c1cc(NC(=O)CN2CCN(c3ccc(O)cc3)CC2)ccc1Cl returned D2 ag-1 11, D2 ag-2 13, D2 PAM-1 -16, D2 antagonist 1 and D2 PAM-2 -18.
`CSc1nc(NCc2ccco2)c2ccccc2n1` gave D2 ag-1 -2, D2 ag-2 1, D2 PAM-1 -10, D2 antagonist 31* and D2 PAM-2 -5.
Screening COc1ccc(-c2[nH]c(-c3cccc(OC)c3)nc2SCC(=O)NCc2ccco2)cc1 returned D2 ag-1 0, D2 ag-2 -1, D2 PAM-1 -6, D2 antagonist 39* and D2 PAM-2 -21.
CC1CCN(CCNC(=S)Nc2ccc(Cl)cc2)CC1 was read as D2 ag-1 -3, D2 ag-2 1, D2 PAM-1 -17, D2 antagonist 31* and D2 PAM-2 -15.
`CCCSCCCNC(=O)C1CCN(c2nc3ccccc3nc2C(F)(F)F)CC1` gave D2 ag-2 0 and D2 PAM-2 -4.
`Oc1cccc(Nc2ncnc3ccccc23)c1` gave D2 ag-1 -2, D2 ag-2 0, D2 PAM-1 -10, D2 antagonist 51* and D2 PAM-2 3.
Screening CCc1cc(=O)[nH]c(SCc2nc(-c3ccccc3)no2)n1 returned D2 PAM-2 19.
`COc1ccc(Cl)cc1C(=O)NCCS(=O)(=O)N1CCN(c2ccccc2OC)CC1` gave D2 PAM-2 -11.
